# According to article PMC5540273 (PLoS ONE, 2017):
# Test system: T1, ERK4
# T1 construct: gene MAPK4
# Conditions: concentration: 1 μM,replicates: in singlicate; n = 1
# 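Note: KINOMEscan kinase panel screen.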
row,Structure (SMILES),%Inh
1,CCN(CC)CCOc1ccc(Nc2ncc3cc(-c4c(Cl)cccc4Cl)c(=O)n(C)c3n2)cc1 [SB-601273],76%
2,Cc1cc(C(=O)Nc2ccc(Oc3ccc4nc(NC(=O)C5CC5)cn4n3)cc2)nn1-c1ccccc1,18%
3,Cl.Oc1cc(-c2nc(-c3ccccc3)[nH]c2-c2ccncc2)ccc1Cl [SB-386023],10%
4,CNC(=O)c1ccccc1Sc1ccc2c(/C=C/c3ccccn3)n[nH]c2c1,0%
5,Cc1ccc2c(-c3ccncc3)c(-c3ccc(F)cc3)nn2c1.Cl [GW461484],0%
6,CN(C)CC(O)COc1ccc(Nc2nccc(-c3cnn4nc(N5CCOCC5)ccc34)n2)cc1 (stereo not drawn) [GW767488],6%
7,Cl.Cl.Nc1nc(-c2ccc3c(N)n[nH]c3c2)cc(N2CCCC(NC(=O)c3ccccc3)C2)n1 (stereo not drawn) [GSK2286775],28%
8,CCn1c(-c2nonc2N)nc2c(C#CC(C)(C)O)nc(OCCN)cc21.Cl.Cl [GSK902056],5%
9,CC(C)Nc1cc(-c2ccc3c(N)n[nH]c3c2)nc(N)n1 [GSK2221681],0%
10,Cl.Cl.NC[C@H](CC1CCCCC1)NC(=O)c1cc(Br)c(-c2ccnc3[nH]ccc23)s1 [GSK1581427],1%
11,Cc1ccc(-n2nc(C(C)(C)C)cc2NC(=O)Nc2ccc(OCCN3CCOCC3)c3ccccc23)cc1 [GW839464],3%
12,Nc1nc(Nc2ccccc2)cc(-c2ccc3c(N)n[nH]c3c2)n1 [GSK2225749],0%
13,C[C@@H]1CCN(C(=O)CC#N)C[C@@H]1N(C)c1ncnc2[nH]ccc12,7%
14,C=CC(=O)Nc1cc2c(Nc3ccc(F)c(Cl)c3)ncnc2cc1OCCCN1CCOCC1 [GW781483],0%
15,CCN(CC)CCCCNc1ncc2cc(-c3c(Cl)cccc3Cl)c(NC(=O)NC(C)(C)C)nc2n1,9%
16,CC(C)N1C(=O)Cc2cc(Nc3ncc(C(F)(F)F)c(NCc4cccc(S(C)(=O)=O)c4)n3)ccc21,4%
17,Cl.Cl.NC[C@H](Cc1ccc(C(F)(F)F)cc1)NC(=O)c1cc(Br)c(-c2ccnc3[nH]ccc23)s1 [GSK1487252],23%
18,Cc1n[nH]c2ccc(-c3cc(OC[C@@H](N)Cc4ccccc4)cnc3-c3ccoc3)cc12.O=C(O)C(F)(F)F.O=C(O)C(F)(F)F [GSK507358],0%
19,Cc1cc2cn[nH]c2cc1-c1cccc2c(N)c(C(N)=O)nnc12,0%
20,COc1ccc(C[C@@H](CN)NC(=O)c2cc(Br)c(-c3ccnc4[nH]ccc34)s2)cc1.Cl.Cl [GSK1389063],18%
21,O=C(NCCNc1ccnc(NCc2ccc(F)cc2)n1)c1cc2ccccc2s1 [GSK1379944],13%
22,C[C@H]1Oc2cc(cnc2N)-c2c(nn(C)c2C#N)CN(C)C(=O)c2ccc(F)cc21,0%
23,O=C(NCCCN1CCOC1=O)c1cnc(NCc2cc(Cl)ccc2Cl)nc1NC1CCCC1,4%
24,NC(=O)c1cc(-c2ccccc2)cc2c(C3CCNCC3)c[nH]c12 [GSK301362],21%
25,CN(C)CCOc1ccc(-c2cc(-c3c[nH]nc3-c3ccccn3)ccn2)cc1 [GW835314],0%
26,C[C@@H](Oc1cc(-c2cnn(C3CCNCC3)c2)cnc1N)c1c(Cl)ccc(F)c1Cl,15%
27,Cc1occc1-c1nc(N)c(OC[C@@H](N)Cc2c[nH]c3ccccc23)cc1-c1cc2c(C)n[nH]c2cn1 [GSK1660450],0%
